From PubChem BioAssay (EPA / NIEHS)
Activity calls are given as the source filed them. The calls were made as follows: active = hit-call score of the fitted dose curve at least 0.9, where 1 is the maximum; inactive = score below 0.9.

Experiment: ATG_BRE_CIS: Attagene CIS-FACTORIAL HepG2 Assay for human Bone Morphogenetic Protein (BMP) Response Element (BRE) (AID 2282933)
Details: HepG2 BMP response element reporter, Attagene transcription factor profiling; actives raise or lower the signal
Procedure: ATG_CIS is a cell-based, multiplexed-readout assay that uses HepG2, a human liver cell line, with measurements taken at 24 hours after chemical dosing in a 24-well plate.ATG_BRE_CIS is one of 52 assay component(s) measured or calculated from the ATG_CIS assay. It is designed to make measurements of mRNA induction, a form of inducible reporter, as detected with fluorescence intensity signals by Reverse transcription polymerase chain reaction (RT-PCR) and Capillary electrophoresis technology.Data from the assay component ATG_BRE_CIS was analyzed into 1 assay endpoint. This assay endpoint, ATG_BRE_CIS, was analyzed with bidirectional fitting relative to DMSO as the negative control and baseline of activity. Using a type of inducible reporter, measures of mRNA for gain or loss-of-signal activity can be used to understand the reporter gene at the transcription factor-level as they relate to the gene SMAD1. Furthermore, this assay endpoint can be referred to as a primary readout, because this assay has produced multiple assay endpoints where this one serves a reporter gene function. To generalize the intended target to other relatable targets, this assay endpoint is annotated to the dna binding intended target family, where the subfamily is Smad protein.
Human liver HepG2 cells are transiently transfected with multiple reporter transcription units (MRTUs) in 6-well plates using FuGene 6 reagent (Roche; 3 ml FuGene/1 mg DNA). The MRTU constructs are regulated by a cis-regulating element (promoter). […] A major difference between the CIS and TRANS system is that in CIS activities of endogenous TFs are measured, whereas the TRANS assay evaluates changes in activities of exogenous, chimeric NR-Gal4 proteins. […] At the end of 24 hour incubation, total RNA was isolated using TriZol reagent (Invitrogen). The isolated RNA is then reverse-transcribed using oligo(dT) primer and Mo-MLV reverse transcriptase (Invitrogen) with DNAse I (Ambion) treatment for 30 min. The one-tenth of the produced cDNA was amplified by PCR using Taq DNA polymerase (Invitrogen) and two reporter sequence-specific primers. The PCR products were fluorescently labeled by primer extension with 6-arboxyfluorescein (6-FAM) 5'-labeled reporter sequence-specific primer (2 min at 95 C, 20 s at 68 C and 10 min at 72 C) and these products were digested with 5U of HpaI (New England Biolabs) for 2h at 37 C. The fragments were purified using Qiaquick PCR columns (Qiagen), analyzed on an ABI 3130xL genetic analyzer (Applied Biosystems) with peak positions identified by using a set of X-rhodamine (ROX)-labeled MapMarker1000 molecular weight standards (BioVentures). The raw capillary electrophoresis data was processed using Attagraph software (Attagene).

| Compound | outcome | AC50 |
| --- | --- | --- |
| CCCCCc1cccc(=O)o1 | inactive |  |
| C=C(C)C(N)=O | inactive |  |
| CC(=N[Si](C)(C)C)O[Si](C)(C)C | inactive |  |
| CC(C)=CC(=O)O | inactive |  |
| CC(C)(CO)CO | inactive |  |
| CCC(C)COC(=O)CC(C)C (stereo not given) | inactive |  |
| CC(=O)OC/C=C(C)/C=C/C=C(C)/C=C/C1=C(C)CCCC1(C)C | inactive |  |
| Nc1cc([N+](=O)[O-])ccc1C(=O)O | inactive |  |
| CCCCCCC(O)CCOC(C)=O (stereo not given) | inactive |  |
| CC1=CCC(=C(C)C)CC1 | inactive |  |
| C=C(C)C(=O)OCCN(C)C | inactive |  |
| c1coc(CNc2ncnc3nc[nH]c23)c1 | inactive |  |
| O=C(O)c1ccco1 | inactive |  |
| O=S(=O)(O)c1cc(S(=O)(=O)O)c2c(N=Nc3ccccc3)c(O)ccc2c1 | inactive |  |
| CC/C(=C(\c1ccccc1)c1ccc(OCCN(C)C)cc1)c1ccccc1 | inactive |  |
| c1ccc2c(c1)-c1ccc3ccc4cccc5cc-2c1c3c45 | inactive |  |
| Nc1ccc(N)c([N+](=O)[O-])c1 | inactive |  |
| NS(=O)(=O)c1cc(C(=O)O)c(NCc2ccco2)cc1Cl | inactive |  |
| CCCCCCOC(C)=O | inactive |  |
| CC(C)C(=O)c1ccccc1 | inactive |  |

| Compound | outcome | AC50 |
| --- | --- | --- |
| CCCCCCCCCC(=O)OCC | inactive |  |
| NC(=O)c1cnccn1 | inactive |  |
| CC=CC(=O)C1=C(C)C=CCC1(C)C | inactive |  |
| CCCCCCCOC(C)=O | inactive |  |
| C=C(C)C(=O)OCCC(C)OC(=O)C(=C)C (stereo not given) | inactive |  |
| COc1ccc(N)c(C)c1 |  | 151 µM (active) |
| CC(C)Cc1ccc(C(C)C(=O)O)cc1 (stereo not given) | inactive |  |
| CCC(C)(CCCC(C)C)OC(C)=O (stereo not given) | inactive |  |
| CC1=CC(O)CC(C)(C)C1 (stereo not given) | inactive |  |
| CCCC(O)C(CC)CO (stereo not given) | inactive |  |
| NC(=O)NC(N)=O | inactive |  |
| COc1ccccc1O | inactive |  |
| CC(C)C(=O)OCC=Cc1ccccc1 | inactive |  |
| CCCCN(CCCC)CCCCCCN(CCCC)CCCC | inactive |  |
| Cc1cccc(C)c1 | inactive |  |
| CCCc1ccc(N)cc1 | inactive |  |
| CCCCCCCCCCCCCC(=O)OCC | inactive |  |
| CCCCCCCCCOS(=O)(=O)O | inactive |  |
| CCCCCCCCCCCCOC(C)=O | inactive |  |
| CCCO | inactive |  |
